Several values for one entry are separate records, joined by “and”; a condition that tells them apart may be missing. Identical values can stand only once. Counter-ions that a name gives are not always drawn. ± gives the standard deviation of the averaged measurements. Whole data set: some 3,200 compounds, median “nuclei count (viability) relative to DMSO” near 99, cut for the lowest 2% near 16. This is one part of a sample in which the lowest values are shown more often than they occur.
tested on: U2OS; assay: nuclei count (viability) relative to DMSO (% of DMSO); higher = more viable cells; conditions: 10 µM; 24 h
Description: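 Primary image-based screen in U2OS cells: compounds at 10 uM for 24 h, then a 1 h o-propargyl-puromycin (OPP) pulse, click labelling, and high-throughput microscopy. Mean cytoplasmic OPP intensity and nuclei count were normalised to DMSO wells within each plate (DMSO = 100) and averaged over triplicate plates.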

Row | SMILES | nuclei count
1 | CCCNC(=O)N1N=C(c2ccc(N)cc2)c2cc3c(cc2C1C)OCO3 (configuration not stated) | 93
2 | C[C@H]1O[C@@H](O[C@H]2[C@@H](O)C[C@H](O[C@H]3[C@@H](O)C[C@H](O[C@H]4CC[C@@]5(C)[C@H](CC[C@@H]6[C@@H]5C[C@@H](O)[C@]5(C)[C@@H](C7=CC(=O)OC7)CC[C@]65O)C4)O[C@@H]3C)O[C@@H]2C)C[C@H](O)[C@@H]1O [Digoxin] | 14.3
3 | CCN1CCN(c2cc(-c3ccc(F)cc3)c3c(n2)CCCCCC3)CC1 [Blonanserin (Lonasen)] | 98.7
4 | C[S+]([O-])c1ccc(-c2nc(-c3ccc(F)cc3)c(-c3ccncc3)[nH]2)cc1 (configuration not stated) | 96.8 and 103
5 | N=C(NCCCCCCNC(=N)NC(=N)Nc1ccc(Cl)cc1)NC(=N)Nc1ccc(Cl)cc1 [Chlorhexidine] | 75.6
6 | CCCCC(CC)CNC(=N)NC(=N)NCCCCCCNC(=N)NC(=N)NCC(CC)CCCC (configuration not stated) [Alexidine dihydrochloride] | 6.87
7 | Nc1nc(OCc2cc(Br)cs2)c2[nH]cnc2n1 [Lomeguatrib] | 102
8 | COc1cccc2c1C(=O)c1c(O)c3c(c(O)c1C2=O)C[C@@](O)(C(C)=O)C[C@@H]3O[C@H]1C[C@H](N)[C@H](O)[C@H](C)O1 [Daunorubicin HCl (Daunomycin HCl)] | 10.2
9 | CC(=O)[C@]1(O)Cc2c(O)c3c(c(O)c2[C@@H](O[C@H]2C[C@H](N)[C@H](O)[C@H](C)O2)C1)C(=O)c1ccccc1C3=O [Idarubicin HCl] | 11.6
10 | COc1cccc2c1C(=O)c1c(O)c3c(c(O)c1C2=O)C[C@@](O)(C(=O)CO)C[C@@H]3O[C@H]1C[C@H](N)[C@@H](O)[C@H](C)O1 [Epirubicin HCl] | 13.2
11 | COc1cccc2c1C(=O)c1c(O)c3c(c(O)c1C2=O)C[C@@](O)(C(=O)CO)C[C@@H]3O[C@H]1C[C@H](N)[C@H](O)[C@H](C)O1 [Doxorubicin (Adriamycin)] | 12.7
12 | COc1cccc2c1C(=O)c1c(O)c3c(c(O)c1C2=O)C[C@@](O)(C(=O)CO)C[C@@H]3O[C@H]1C[C@H](N)[C@H](O)[C@H](C)O1 [Doxorubicin hydrochloride] | 13 ± 0.18
13 | COc1cccc2c1C(=O)c1c(O)c3c(c(O)c1C2=O)C[C@@](O)(C(C)=O)C[C@@H]3O[C@H]1C[C@H](N)[C@H](O)[C@H](C)O1 [Daunorubicin hydrochloride] | 12.3
14 | COc1cccc2c1C(=O)c1c(O)c3c(c(O)c1C2=O)C[C@@](O)(C(=O)CO)C[C@@H]3O[C@H]1C[C@H](N)[C@H](O[C@@H]2CCCCO2)[C@H](C)O1 [Pirarubicin] | 33
15 | CCCc1c(OCCCOc2ccc(OCC(=O)O)cc2)ccc(C(C)=O)c1O | 108
16 | COc1c(OCCCN2CCOCC2)ccc2c1N=C(NC(=O)c1cnc(N)nc1)N1CCN=C21 | 93.2
17 | CCOC(=O)[C@H](CCc1ccccc1)N[C@H]1CS[C@H](c2cccs2)CN(CC(=O)O)C1=O [Temocapril HCl] | 108
18 | O=C(/C=C/c1c(C(=O)O)[nH]c2cc(Cl)cc(Cl)c12)Nc1ccccc1 [Gavestinel] | 93.2
19 | Cn1cnc(N)c2ncnc1-2 [3-Methyladenine (3-MA)] | 107
20 | Cn1cnc(N)c2ncnc1-2 [3-Methyladenine] | 104
21 | OCC1OC(n2cnc3c(NC4CCCC4)nc(Cl)nc32)C(O)C1O (configuration not stated) [2-Chloro-N6-cyclopentyladenosine] | 93.5

Row | SMILES | nuclei count
22 | CC/C=C\C/C=C\C/C=C\C/C=C\C/C=C\C/C=C\CCC(=O)O [Docosa-4Z,7Z,10Z,13Z,16Z,19Z-hexaenoic acid] | 96.9
23 | CCCOC(=O)c1cc(O)c(O)c(O)c1 [N-Propyl gallate] | 82.9
24 | Cc1cc(/C(=C/Nc2ccc(Cl)cc2)C(=O)Nc2ccc(Cl)cc2)on1 | 102
25 | Cc1sc(N)c(C(=O)c2cccc(C(F)(F)F)c2)c1C | 107
26 | N[C@H](C(=O)O)[C@H](OCc1ccccc1)C(=O)O (racemic) | 89.6
27 | CC(C)NCCN(C(C)C)S(=O)(=O)c1ccc(Cl)cc1Cl | 79.5
28 | CCCCCS(=O)(=O)CCCCCCCCCCn1c(-c2ccc(O)cc2)c(C)c2cc(O)ccc21 | 105
29 | CN(CCOc1ccc(C[C@H](Nc2ccccc2C(=O)c2ccccc2)C(=O)O)cc1)c1ccccn1 | 104
30 | CC1(C)S[C@@H]2[C@H](NC(=O)Cc3ccccc3)C(=O)N2[C@H]1C(=O)O [Benzathine benzylpenicillin] | 81.7
31 | CC1(C)S[C@@H]2[C@H](NC(=O)Cc3ccccc3)C(=O)N2[C@H]1C(=O)O [Benzylpenicillin sodium] | 98.6
32 | CC1(C)OC2=C(C(=O)c3ccccc3C2=O)[C@H](NCc2ccccc2)[C@@H]1O | 14.7
33 | Cc1cc(C(=O)NNCc2ccccc2)no1 [Isocarboxazid] | 109
34 | C[C@H]1COC2(CCN(c3nc(=O)c4cc(C(F)(F)F)cc([N+](=O)[O-])c4s3)CC2)O1 (racemic) [BTZ043 racemate] | 101
35 | Cc1nnc(-c2ccc3occ(-c4ccc([S+](C)[O-])cc4)c3c2)o1 (configuration not stated) | 112
36 | COc1c(C)cnc(Cn2cnc3c(Cl)nc(N)nc32)c1C | 49.7
37 | Cc1cn(CCN2CCN(c3ccccc3-c3cc(C#N)cc(C(=O)NCCCN4CCCC4)c3)CC2)c2ccccc12 | 22.8
38 | O=C(Nc1cc(C(F)(F)F)cc(C(F)(F)F)c1)c1cc(Cl)ccc1O | 78.7
39 | CC(C)C[C@H](NC(=O)N1CCCCCC1)C(=O)N[C@H](Cc1cn(C)c2ccccc12)C(=O)N[C@H](Cc1ccccn1)C(=O)O | 100
40 | O=C1c2ccccc2C(=O)c2c(NCCc3ccc(O)cc3)ccc(NCCc3ccc(O)cc3)c21 | 97.1
41 | O=C1c2c(O)ccc(O)c2C(=O)c2c(NCCNCCO)ccc(NCCNCCO)c21 [Mitoxantrone dihydrochloride] | 15.5
42 | C[N+](C)([O-])CCNc1ccc(NCC[N+](C)(C)[O-])c2c1C(=O)c1c(O)ccc(O)c1C2=O [Banoxantrone dihydrochloride] | 51.2

Row | SMILES | nuclei count
43 | Nc1[nH]nc2nc3ccccc3nc12 | 98.5
44 | CCC(=O)N1CCN(c2ccc(-n3c(=O)ccc4cnc5ccc(-c6cnc7ccccc7c6)cc5c43)cc2C(F)(F)F)CC1 [Torin 1] | 80.4
45 | COc1ccc(-c2ccc3ncc4c(c3c2)n(-c2ccc(N3CCNCC3)c(C(F)(F)F)c2)c(=O)n4C)cn1 | 16.4 ± 5.4
46 | Nc1ccc(-c2ccc3ncc4ccc(=O)n(-c5cccc(C(F)(F)F)c5)c4c3c2)cn1 [Torin 2] | 27.7 ± 1.8
47 | O=C1[C@@H]2[C@H]3CC[C@H](C3)[C@@H]2C(=O)N1C[C@@H]1CCCC[C@H]1CN1CCN(c2nsc3ccccc23)CC1 [Lurasidone HCl] | 102
48 | CCN1CCN(c2ccc(Nc3cc(N(C)C(=O)Nc4c(Cl)c(OC)cc(OC)c4Cl)ncn3)cc2)CC1 | 96.4
49 | CC(C)[C@H](NS(=O)(=O)c1ccc(-c2ccc(Br)cc2)cc1)C(=O)O | 97.3
50 | CC1(C)C[C@@H]1C(=O)N/C(=C\CCCCSC[C@H](N)C(=O)O)C(=O)O [Cilastatin sodium] | 96.7
51 | CC1(C)C[C@@H]1C(=O)N/C(=C\CCCCSC[C@H](N)C(=O)O)C(=O)O [Cilastatin] | 91.5
52 | COC1=CC(c2cc3ccccc3[nH]2)=N/C1=C\c1[nH]c(C)cc1C [Obatoclax mesylate (GX15-070)] | 45.5
53 | CC[C@]1(O)C[C@@H]2CN(CCc3c([nH]c4ccccc34)[C@@](C(=O)OC)(c3cc4c(cc3OC)N(C)[C@H]3[C@@](O)(C(=O)OC)[C@H](OC(C)=O)[C@]5(CC)C=CCN6CC[C@]43[C@@H]65)C2)C1 [Vinblastine] | 100
54 | CC[C@]1(O)C[C@@H]2CN(CCc3c([nH]c4ccccc34)[C@@](C(=O)OC)(c3cc4c(cc3OC)N(C)[C@H]3[C@@](O)(C(=O)OC)[C@H](OC(C)=O)[C@]5(CC)C=CCN6CC[C@]43[C@@H]65)C2)C1 [Vinblastine sulfate] | 16.8
55 | CC[C@]1(O)C[C@H]2CN(CCc3c([nH]c4ccccc34)[C@@](C(=O)OC)(c3cc4c(cc3OC)N(C=O)[C@H]3[C@@](O)(C(=O)OC)[C@H](OC(C)=O)[C@]5(CC)C=CCN6CC[C@]43[C@@H]65)C2)C1 [Vincristine sulfate] | 17.8
56 | CC[C@]12C=CCN3CC[C@@]4(c5cc([C@@]6(C(=O)OC)C[C@@H]7C[C@@H](C(C)(F)F)CN(Cc8c6[nH]c6ccccc86)C7)c(OC)cc5N(C)[C@H]4[C@@](O)(C(=O)OC)[C@@H]1OC(C)=O)[C@@H]32 [Vinflunine Tartrate] | 14.1
57 | CCC1=C[C@@H]2CN(C1)Cc1c([nH]c3ccccc13)[C@@](C(=O)OC)(c1cc3c(cc1OC)N(C)[C@H]1[C@@](O)(C(=O)OC)[C@H](OC(C)=O)[C@]4(CC)C=CCN5CC[C@]31[C@@H]54)C2 [Vinorelbine (Navelbine)] | 16.1
58 | CC[C@]1(O)C[C@H]2CN(CCc3c([nH]c4ccccc34)[C@@](C(=O)OC)(c3cc4c(cc3OC)N(C=O)[C@H]3[C@@](O)(C(=O)OC)[C@H](OC(C)=O)[C@]5(CC)C=CCN6CC[C@]43[C@@H]65)C2)C1 [Vincristine] | 18.1
59 | O=C(c1cc(O)c(O)c(O)c1)c1ccc(O)c(O)c1O [Exifone] | 94.1
60 | COc1ccccc1N1CCN(CCN(C(=O)C2CCCCC2)c2ccccn2)CC1 | 101
61 | Cn1nc(C(C)(C)C)cc1C(=O)N[C@@H](Cc1cccc(Cl)c1)C(=O)NCC#N [Cathepsin Inhibitor 1] | 107
62 | CC(C)c1cc(C(C)C)c(CC(=O)NS(=O)(=O)Oc2c(C(C)C)cccc2C(C)C)c(C(C)C)c1 [Avasimibe (CI-1011)] | 99.4

From the supplement of paper PMC8183993
